Screening data as filed in PubChem.
Hits are enriched below; roughly 19% of the tested compounds scored in any of these assays.
HT1080-NT tox – qHTS for induction of synthetic lethality in tumor cells producing 2HG: qHTS for the HT-1080-NT fibrosarcoma cell line; HT-1080-NT fibrosarcoma viability, CellTiter-Glo ATP luminescence, 48 h; Potency, µM (titrated, usually from 46.1 µM), without a hit: at the highest dose activity, negative = less viability, usual class: cytotoxic; 360,000 tested, 1.6% active;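 further: NT is the 2HG producing partner of a matched IDH1 knockdown line; potency means the concentration at half of the fitted maximal effect; 0% = DMSO-treated cells and -100% = media-only wells without cells; nearly all actives have a fitted effect of over 55% in size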
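Compounds were tested in concentration-response format on HT-1080-NT cells for 48 hours at 37 degrees C. Cell viability came from CellTiter-Glo luminescence; curves were classified by r2, response magnitude and activity.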
IL1B secr inh – qHTS for Inhibitors of Inflammasome Signaling: IL-1-beta AlphaLISA Primary Screen; THP-1 LPS/ATP IL-1B secretion, AlphaLISA, 16 h; hits give low values; activity change, % at 57.5 µM; 360,000 tested, 4.7% active; in the data active means activity change below about -50%; inconclusive means mostly about -30% to -49%
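THP-1 cells pretreated 1 hr with compounds (up to 57.5 uM final), then stimulated with LPS (250 ng/mL final) plus ATP (1.25 mM final); secreted IL-1B measured by AlphaLISA after 16 hr, decreased signal indicating inhibition.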
DT40 TDP1 no CPT – qHTS for Inhibitors of human tyrosyl-DNA phosphodiesterase 1 (TDP1): qHTS in cells in absence of CPT; DT40 Tdp1-/- hTDP1 cells, no CPT, ATP luminescence, 48 h; 420,000 tested, 15% active; Potency, µM (top dose mostly 46.2 µM), for inactives: top-dose activity change, negative = growth inhibition, most hits filed as inhibitors; further: potency means the concentration at half of the fitted maximal effect; nearly all actives have a fitted effect of over 55% in size
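DT40 Tdp1-/-;hTDP1 cells, no CPT (DMSO vehicle only), 400 cells/well; compounds pin-transferred; ≥48 hr, 37 °C; CellTiter-Glo 30 min RT dark, luminescence read.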
HT1080 IDH1KD tx – qHTS for induction of synthetic lethality in tumor cells producing 2HG: qHTS for the HT-1080-IDH1KD cell line. 360,000 tested, 2% active. Potency, µM (top dose mostly 46.1 µM), for the others: at the top dose activity, negative = toxicity, usual class: cytotoxic. HT-1080 IDH1 knockdown viability, ATP luminescence, 48 h;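 further: potency means the concentration at half of the fitted maximal effect; 0% = DMSO wells and -100% = cell-free medium wells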
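Assay cells: HT-1080 with IDH1 knockdown, 750 per well, RPMI/5% FBS. Exposure: 48 h at 37 °C following 2 h pre-incubation. Read: CellTiter-Glo luminescence; fitted concentration-response, curve class assigned.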
uPA surface inh – qHTS for Inhibitors of Cell Surface uPA Generation. cell surface uPA generation assay, qHTS. Potency, µM (top dose mostly 38.3 µM), inactives show at the highest dose activity change, negative = inhibition, hits mostly inhibitors. 330,000 tested, 0.31% active; active means well fitted inhibition curve with a large enough effect; inconclusive means small, poorly fitted or top-dose-only effect; inactive means no such curve, though single readings can be large or run the other way; tested in mouse RAW 264.7 cells; further: potency means the concentration at half of the fitted maximal effect; nearly all actives have a fitted effect of over 55% in size
DT40 TDP1 CPT – qHTS for Inhibitors of human tyrosyl-DNA phosphodiesterase 1 (TDP1): qHTS in cells in presence of CPT | chicken DT40 Tdp1-/-;hTDP1 cells + 20 nM CPT, ATP luminescence, 48 h | Potency, µM (titrated, usually from 46.2 µM), for the others: top-dose activity change, negative = growth inhibition, hits mostly inhibitors | 420,000 tested, 12% active | AID 686979, 2013; further: potency means the concentration at half of the fitted maximal effect; nearly all actives have a fitted effect of over 55% in size
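Chicken DT40 Tdp1-/- cells complemented with human TDP1, 400 cells/well, exposed to compounds plus 20 nM camptothecin for at least 48 h at 37 C; viability read as ATP content by CellTiter-Glo luminescence.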
Starred values were filed as active, the others as inactive; ? = inconclusive; · = no result given; ! = a repeat was not active. Unless noted, the call rests on the fitted dose curve; in most records, active means well fitted curve in the direction sought with a large enough effect; inconclusive means small, poorly fitted or top-dose-only effect, or another doubt; inactive means no such curve, though single readings can be large; an effect the other way counts as inactive or inconclusive. Unless noted, on the % scale 0 is the no-effect control and ±100 the full control effect.

SMILES | HT1080-NT tox | IL1B secr inh | DT40 TDP1 no CPT | HT1080 IDH1KD tx | uPA surface inh | DT40 TDP1 CPT
OC(c1cccc(Cl)c1)c1nc(-c2ccc3c(c2)OCO3)cs1 (stereo not drawn) | -26% | 7 | ? | ? | · | ?
CC(C)C1C(=O)N(Cc2cn(CC3CCCCC3)nn2)CCS(=O)(=O)N1Cc1ccc(-c2cccc(CO)c2)cc1 (stereo not drawn) | ? | ? | 8.2µM* | ? | · | 18µM*
CN(c1ccccc1)S(=O)(=O)c1cccc(C(=O)NCc2ccccc2)c1 | -3% | -14 | 16µM* | -12% | -25% | ?
COc1ccccc1NC(=O)c1nc(SCc2ccccc2F)ncc1Cl | · | · | -7% | · | · | ?
COc1ccc(C2CC(C)(c3ccc(OC)cc3)Nc3ccccc3N2)cc1 (stereo not drawn) | ? | -11 | 15µM* | ? | -3% | ?
CCCC(=O)Nc1ccc2c(c1)C(=O)N(C)C[C@@H](OC)[C@H](C)CN(Cc1ccc(-c3ccccn3)cc1)[C@@H](C)CO2 | -22% | ? | 23µM* | -6% | · | ?
C=CCC[C@@H](Cc1ccc(F)cc1)C(=O)OC[C@H](Cc1c[nH]c2ccccc12)NC(=O)[C@@H](CC=C)CC(=O)NCCO | -6% | 1 | ? | ? | -8% | ?
Cc1ccc(-c2cc(N)n(-c3ccc(F)cc3)n2)cc1 | 2% | -25 | -10% | 1% | 0% | -3%
Cc1ccc(-n2c(=O)c3c(cnn3C)n(CC(=O)Nc3c(C)cccc3C)c2=O)cc1 | · | · | -10% | · | · | -10%
CN1CCN(C(=O)c2ccc(CSc3ccc(Cl)cc3)cc2)CC1 | -1% | -62* | 23µM* | 3% | 1% | 21µM*
CCN(CCCN(C)C)c1ccc(/C=C/c2ccnc3ccccc23)cc1 | · | · | 16µM* | · | · | ?
CCN(CC(=O)NCc1cccs1)c1ccc(S(=O)(=O)N2CCN(C)CC2)cn1 | -1% | 1 | -17% | 1% | -4% | -4%
COc1ccc(OC)c(-c2cc(C(=O)N/N=C(\C)c3cccnc3)c3ccccc3n2)c1 | -19% | ? | ? | -11% | 1% | 15µM*
COc1ccc(/C=N/NC(=S)Nc2ccccc2[N+](=O)[O-])cc1O | -26% | -4 | 4.6µM* | ? | ? | 6.5µM*
Cc1cccc(C)c1NC(=O)CNC(=O)C(C)N(C)CC(=O)Nc1ccc(F)cc1 (stereo not drawn) | -10% | 2 | -9% | -6% | 23% | -19%
Cc1cccc(C)c1N1CCN(S(=O)(=O)c2ccc(F)cc2)CC1 | -1% | -9 | 16µM* | 0% | 14% | ?
Cc1ccc(S(=O)(=O)N[C@@H](C)C(=O)OCC(=O)N2c3ccccc3NC(=O)C2(C)C)cc1 | -1% | 15 | -1% | 9% | 16% | 11%
Cc1cc(C(=O)CCC(=O)N2CCN(c3ccccc3O)CC2)c(C)s1 | -9% | -15 | ? | -18% | -17% | ?
C[C@@H](c1ncncc1F)C(O)(Cn1cncn1)c1ccc(F)cc1F (stereo partly drawn) | · | · | -21% | · | · | -27%
OCCN1CCN(c2nc3ccccc3nc2-c2ccccc2)CC1 | 23% | -5 | -23% | -9% | 6% | -23%
CC(=O)c1c(C)nc2nc(-c3ccccc3)nn2c1C | · | · | -8% | · | · | -5%
C/C(=N\Nc1ccc([N+](=O)[O-])cc1)c1ccc(-n2nncc2C)cc1 | -18% | ? | 21µM* | ? | -15% | ?
CCCN1CCN(C(=O)c2ccc(CS(=O)c3ccc(Br)cc3)o2)CC1 (stereo not drawn) | 1% | 6 | -8% | 2% | · | ?
CCCCNC(=O)c1cccc2c(=O)c(C)c(-c3ccccc3)oc12 | -17% | 8 | ? | -14% | -10% | ?
COc1ccccc1N1CCN(C(=O)CSc2nc3ccccc3nc2Cc2ccccc2)CC1 | · | · | 23µM* | · | · | 23µM*
SMILES | HT1080-NT tox | IL1B secr inh | DT40 TDP1 no CPT | HT1080 IDH1KD tx | uPA surface inh | DT40 TDP1 CPT
CN(C)S(=O)(=O)c1ccc(C(=O)Nc2nnc(-c3ccco3)o2)cc1 | -19% | -1 | ? | -20% | -2% | 21µM*
CCc1ccc(OCC(=O)Nc2ccc(N3CCN(S(C)(=O)=O)CC3)cc2)cc1 | 0% | -8 | -4% | 15% | 1% | -10%
CCN(CC)C(=O)CSc1nc(-c2cccs2)cc(-c2cccs2)c1C#N | -2% | -27 | ? | -3% | -9% | 23µM*
O=C(NC1CCCCC1)C1CC(=O)N(CCc2ccc(F)cc2)C1 (stereo not drawn) | 17% | -9 | -1% | 19% | 0% | -5%
Cc1cccc(OC(=O)c2nc(SCc3ccccc3F)ncc2Cl)c1 | · | · | -15% | · | · | -3%
O=S(=O)(c1ccccc1)N1CCC[C@@]2(CCN(c3ccncc3)C2)C1 | · | · | 18µM* | · | · | ?
O=C1c2sc3nc4c(c(=O)n3c2C(=O)N1c1ccccc1)CCC4 | 1% | ? | 6.5µM* | 2% | -3% | 4.1µM*
CCCCN(C)C(=O)c1ccc2c(c1)NC(=O)C(CC(C)C)N2 (stereo not drawn) | · | · | -17% | · | · | -4%
CC1CC1C(=O)N(C)CC(=O)Nc1ccc(Cl)c(C(F)(F)F)c1 (stereo not drawn) | 9% | -22 | ? | 3% | -5% | ?
COc1ccc2c(-c3ccccc3)cc(SCC(=O)N(C)C)nc2c1 | 0% | -68* | ? | -16% | 2% | ?
CC(C)CC1C(=O)N(Cc2cn(Cc3ccco3)nn2)CCS(=O)(=O)N1Cc1ccc(-c2ccncc2)cc1 (stereo not drawn) | -1% | ? | 15µM* | 0% | · | 21µM*
COc1cc(C(=O)NCC(c2ccc3c(c2)OCO3)N2CCN(C)CC2)cc(OC)c1OC (stereo not drawn) | · | · | -11% | · | · | 0%
CN(C)c1ncc2ncc(=O)n(C)c2n1 | · | · | -28% | · | · | 1%
